# Laboratory results published in PubChem BioAssay (NCI).
# Compounds without any hit were thinned out: in the full panel of roughly 83,000, 20% have a hit.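 The test compound was applied at a single concentration to cells in 96-well plates for 48 hours, and percent growth was recorded.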 Values without a mark were called inactive. Calls of active or inactive are those of the source.
# Test system: UO-31 renal
# Test: NCI-60 one-dose screen, 48 h (100 = growth as untreated, 0 = no growth, -100 = all killed)
# Conditions: 10 µM unless noted
# Protocol: Growth inhibition of the UO-31 human tumor cell line is measured as a screen for anti-cancer activity. Cells are grown in 96 well plates and exposed to the test compound for 48 hours. Compounds are tested at a single concentration, which is 10^-5 M for most compounds. The reported endpoint is percent growth (GI% or GIPRCNT), where numbers from 0 - 100% represent growth inhibition, and numbers from -100% - 0 represent cell death. For example, a value of 40 represents 60% growth inhibition. A value of 0 means no net growth occurred over the course of the experiment. A value of -40 indicates 40% of cells at the beginning of the experiment died by the end of the experiment. A value of -100 means all cells are dead at the end of the experiment.
# NCI-60 Human Tumor Cell Lines Screen was performed using the standard one-dose NCI protocol, which is described in more detail at https://dtp.cancer.gov/discovery_development/nci-60/default.htm.
# Compounds with GIPRCNT values below 10 were considered active. Activity score was based on GIPRCNT using the following formula: […]
# Score is 0 for GIPRCNT values of 100 or above, 50 for GIPRCNT values of 0, and 100 for GIPRCNT values of -100.
row,SMILES,growth
1,COc1ccc(C2=CC(c3cc(OC)c(OC)c(OC)c3)n3ncnc3N2)cc1 (stereo not given),41.3%
2,CC1(C)CC2=C3C=C[C@@H]4[C@@]5(C)CCC(=O)C(C)(C)[C@@H]5CC[C@@]4(C)[C@]3(C)CC[C@@]2(C(=O)O)C[C@H]1O,17.1%
3,CCc1ccc(CCC(=O)Nc2ncc(Cc3cc(Cl)ccc3Cl)s2)o1,33.4%
4,Cc1ccc(-c2csc(N(C(=O)N3CCN(c4cc5c(cc4F)c(=O)c(C(=O)O)cn5C4CC4)CC3)c3ccccc3)n2)cc1,7.46% (active)
5,CCOC(=O)CC1CSC(Nc2ccccc2)=N1 (stereo not given),91.8%
6,C#CCn1cnc2cnc(Nc3cccc(NC(=O)C=C)c3)nc21,37.5% [6.25 µM]
7,N#C/C(=C\c1ccc([N+](=O)[O-])cc1)n1nnc2cc(F)c(F)cc21,-77.8% (active)
8,CCOC(=O)c1ccccc1-c1c2ccc(=[N+](C)C)cc-2oc2cc(N(C)C)ccc12,52.1%
9,C=Cc1cnc(Nc2ccc(OC)cc2)nc1NCCCNC(=O)C1CCC1,10.2%
10,N=C(N)c1ccc(-c2ccc(-c3ccccc3)s2)cc1,83.5%
11,CC[C@]12C=CCN3CC[C@@]4(c5ccc(OC)cc5N(C)[C@H]4[C@@](O)(C(=O)OC)[C@@H]1OC(=O)CCC[P+](c1ccccc1)(c1ccccc1)c1ccccc1)[C@@H]32,80%
12,Cc1cccc[n+]1C1c2ccccc2-c2ccccc21,90.7%
13,Cc1ccc(N2C(=O)CCC2=O)cc1,97.9%
14,Cc1ccc(NC(=O)Cn2c(Br)nc3c2c(=O)n(C)c(=O)n3C)cc1,14.1%
15,COc1cc2c(c(OC)c1OC)C(=O)CC(c1cccc(NC(=O)c3ccc(C#N)cc3)c1)O2 (stereo not given),62.8%
16,CSc1nc(C)c([N+](=O)[O-])c(N)n1,98%
17,COC(=O)c1c2c(c(C)[n+]([O-])c1C)C(=O)C(NCc1cccc(Cl)c1)=CC2=O,50.6%
18,Cc1ccc2c(-c3nnc(N)s3)cc(=O)oc2c1C,80.2%
19,CCOc1ccc(-n2nc(C(=O)NCc3ccccc3OC)nc2-c2cc(OC)c(OC)c(OC)c2)cc1,-2.66% (active)
20,COc1cc(-c2nc3sccn3c2-c2ccnc(NCCNS(=O)(=O)c3ccc(Cl)cc3)n2)ccc1F,6.85% (active)

row,SMILES,growth
1,NS(=O)(=O)c1ccc(-c2cc(-c3nnc(SCC(=O)Nc4ccc(C(=O)/C=C/c5ccc(Cl)cc5)cc4)n3-c3ccccc3)c3ccccc3n2)cc1,84%
2,CCN1C(=O)N(CC)C2C1NN=c1s/c(=C\c3ccc[nH]3)c(=O)n12 (stereo not given),39.2%
3,Cc1c2cccnc2c(C)c2c1c1cc(CO)ccc1n2C,17.9%
4,CC(=O)OC(c1ccccc1)C1CCOC1=O (stereo not given),-82.3% (active)
5,COc1ccc(-c2cc(-c3ccccc3)nc(N3CCN(CCNc4ccnc5cc(Cl)ccc45)CC3)n2)cc1,-4.9% (active)
6,CCN(CC)CCN1C(=O)c2c(c(C)c3c(oc4ccc(O)cc43)c2C)C1=O,-92.4% (active)
7,CCN1C(=O)N(CC)C2C1NC(=S)N2/N=C/c1ccc(OC)cc1 (stereo not given),51.8%
8,Oc1c(CN2CCC(N3CCCCC3)CC2)cc(Cc2cc(CN3CCC(N4CCCCC4)CC3)c(O)c3ncccc23)c2cccnc12,12.4%
9,CCSc1oc(C)nc1[P+](c1ccccc1)(c1ccccc1)c1ccccc1,82.3%
10,O=C(CN1CCCCCC1)Nc1nc2ccc(NCc3ccc(Cl)cc3)cc2s1,88.6%
11,COc1cccc(Nc2ncnc3cc(NC(=O)CCl)ccc23)c1,-93.9% (active)
12,CSC1=Nc2c(c(C)c(-c3ccccc3)n2CCCC(=O)O)C2=NC(=O)C[C@H](C)N12,88.6%
13,Cc1ccc(C)c2c(C)c(C(=O)Nc3cccc(-n4cccn4)c3)oc12,40.7% [50 µM]
14,O=S(=O)(NCCNc1nccc(-c2c(-c3cccc(O)c3)nc3occn23)n1)c1ccc(Br)cc1,30.8%
15,Cc1cccc(-c2nc(Nc3ccc4ncsc4c3)c3ccccc3n2)n1,69.1%
16,CN1CCN(C(=O)C(C)(C)c2ccc(C(=O)Nc3cn4cc(-c5ccncc5)ccc4n3)cc2)CC1,-23.7% (active)
17,O=C1c2cccc3cccc(c23)C(=O)N1C/C=C/c1ccc2c3c(cccc13)C(=O)N(CCO)C2=O,48.1%
18,CCOC(=O)C(=Cc1ccc(-c2ccccc2)cc1)C(=O)OCC,55.4%
19,CN1C(=O)/C(=C/c2ccc(C(=O)Nc3ncc(Cc4cccc(Cl)c4)s3)cc2)SC1=S,55.6%
20,CCOc1c(OC)cc2c(c1O)C(=O)N[C@@H]1[C@@H](O)[C@@H](O)[C@H](O)C[C@@H]21,92.9%
